Bioassay records: PubChem, National Center for Advancing Translational Sciences (NCATS)
Casp1 inh: qHTS Assay for Allosteric/Competitive Inhibitors of Caspase-1. 75,000 tested, 0.03% active. Potency, µM (series often up to 57.5 µM), for the others: at the highest dose activity change, negative = inhibition, hits mostly inhibitors. P29466. Caspase-1 enzyme, Ac-WEHD-AFC fluorogenic rate;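 note: plate controls were vehicle for no effect and no substrate for full effect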
Target sequence (P29466 120-297 limits assumed): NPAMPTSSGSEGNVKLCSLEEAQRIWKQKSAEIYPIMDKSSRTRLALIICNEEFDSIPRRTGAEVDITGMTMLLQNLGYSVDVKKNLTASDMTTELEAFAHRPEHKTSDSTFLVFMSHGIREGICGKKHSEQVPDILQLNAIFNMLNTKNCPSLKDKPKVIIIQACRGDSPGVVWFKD
Target sequence (P29466 317-404 limits assumed): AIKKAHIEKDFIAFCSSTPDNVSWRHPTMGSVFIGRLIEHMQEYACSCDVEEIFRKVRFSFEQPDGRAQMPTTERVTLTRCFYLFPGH
Casp7 inh: qHTS Assay for Allosteric/Competitive Inhibitors of Caspase-7. P55210. recombinant caspase-7, Ac-DEVD-AFC fluorescence rate. Potency, µM (titrated, usually from 57.5 µM), inactives show at the top dose activity change, negative = inhibition, actives largely listed as inhibitors. 75,000 tested, 0.02% active. AID 889, 2007; active = well fitted inhibition curve with a large enough effect in the main read-out, with a control signal flat, not every such curve was filed as active; inconclusive = small, poorly fitted or top-dose-only effect, or a change in a side signal; note: % of control where 0% means no effect
HEK293 cAMP ctrl: qHTS Assay for Agonists of the Thyroid Stimulating Hormone Receptor: Activators of Intracellular cAMP Concentrations in Parental HEK 293 | parental HEK293 CNG cAMP sensor, membrane potential fluorescence | Potency, µM (series often up to 57.1 µM), for the others: at the top dose activation, usual class: activators | 73,000 tested, 2.5% active; note: % of control where 0% means no effect; nearly all actives have a fitted effect of over 55% in size
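Parental HEK 293 cells stably expressing a cAMP-gated CNG channel were loaded with membrane potential dye containing 100 uM RO 20-1724 for 60 min. Compound added for 30 min; depolarization read as fluorescence intensity at 590 nm.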
ERK AVP block: qHTS Assay for Inhibitors of the ERK Signaling Pathway using a Homogeneous Screening Assay; HEK293-V1b, vasopressin-stimulated pERK AlphaScreen; Potency, µM (doses to about 57.5 µM), without a hit: at the top dose activity, negative = inhibition, hits mostly inhibitors; 72,000 tested, 0.99% active; AID 995, 2007; note: % is set by controls: 0 for no effect and ±100 for the full control effect; nearly all actives have a fitted effect of over 55% in size
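HEK293 cells stably expressing V1b receptor, preincubated 30 min at 37 °C with compound, then stimulated 5 min with 25 nM vasopressin. Phospho-ERK by AlphaScreen SureFire after 5 h RT; normalized to DMSO and vasopressin; AC50 by Hill fit.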
GBA mod: Glucocerebrosidase; purified enzyme, resorufin glucoside fluorescence (screen aimed at inhibitors), 20 min; Lysosomal acid glucosylceramidase (Homo sapiens), P04062; 48,000 tested, 1.1% active; Potency, µM; in the data active = potency below about 15 µM; inconclusive = mostly about 16 µM to 33 µM;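 note: the screen sought inhibitors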
Target sequence (P04062 whole entry, looked up): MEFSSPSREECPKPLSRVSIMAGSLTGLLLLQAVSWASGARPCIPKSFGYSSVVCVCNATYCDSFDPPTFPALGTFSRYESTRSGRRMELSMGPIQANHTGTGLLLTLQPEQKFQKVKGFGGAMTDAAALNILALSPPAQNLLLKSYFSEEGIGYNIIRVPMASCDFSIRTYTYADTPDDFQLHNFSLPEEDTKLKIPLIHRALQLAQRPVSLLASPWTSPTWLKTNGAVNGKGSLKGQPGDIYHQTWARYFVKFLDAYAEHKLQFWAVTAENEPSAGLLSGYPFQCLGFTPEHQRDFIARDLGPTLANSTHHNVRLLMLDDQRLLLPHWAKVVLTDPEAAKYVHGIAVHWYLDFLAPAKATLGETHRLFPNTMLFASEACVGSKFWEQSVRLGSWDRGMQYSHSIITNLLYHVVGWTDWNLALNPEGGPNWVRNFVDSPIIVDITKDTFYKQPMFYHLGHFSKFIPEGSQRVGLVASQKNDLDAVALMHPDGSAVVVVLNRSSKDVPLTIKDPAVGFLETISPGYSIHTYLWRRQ
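Normal human glucocerebrosidase (0.2 nM final) was assayed with resorufin β-D-glucopyranoside (30 uM final) in 50mM citric acid/KH2PO4, 10mM sodium taurocholate, 0.01% tween-20, pH 5.9. Compounds were titrated; fluorescence (Ex 548, Em 600) read after 20 min at RT.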
TSHR agonist: qHTS Assay for Agonists of the Thyroid Stimulating Hormone Receptor | 73,000 tested, 0.48% active | HEK293-CNG-TSHR cells (CNG channel as cAMP sensor), membrane potential dye, cAMP | AID 926, 2007 | Potency, µM (series often up to 57.1 µM), inactives show top-dose activation, usual class: activators; active = well fitted activation curve with a large enough effect in the main read-out, with a control signal flat, not every such curve was filed as active; inconclusive = small, poorly fitted or top-dose-only effect, or a change in a side signal; inactive = no such curve, though single readings can be large or run the other way; % of control where 0% means no effect;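 note: the control signal comes from parental cells without the receptor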
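HEK 293 cells stably expressing TSHR and a modified CNG channel, with CNG-only parental cells as counterscreen, were preloaded 60 min at room temperature with membrane potential dye containing 100 uM RO 20-1724. Compound exposure was 30 min, and depolarization was read as fluorescence at 590 nm.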
Active calls of the source: *; ! = a repeat was not active; [ ] = dose if it differs, or a comment. An excerpt weighted towards active compounds, which were near 4.5% of everything screened. Unless noted, calls come from the whole dose curve; as a rule, active = well fitted curve in the direction sought with a large enough effect; inconclusive = small, poorly fitted or top-dose-only effect, or another doubt; inactive = no such curve, though single readings can be large; an effect the other way counts as inactive or inconclusive. Potency is the fitted concentration of half-maximal effect.

How did COC(=O)c1ccc(CSc2nnc(NCc3ccccc3)s2)o1 do in these assays?
Casp1 inh: -5.8%; Casp7 inh: -2.0%; HEK293 cAMP ctrl: 17.1%; ERK AVP block: -26.4%; GBA mod: >76.9; TSHR agonist: 6.1%

Results for O=C(C1CC1)N1CCc2cc(Br)cc(S(=O)(=O)N3CCN(c4ccccn4)CC3)c21 ?
Casp1 inh: -0.9%; Casp7 inh: -0.7%; HEK293 cAMP ctrl: 15.8µM*; ERK AVP block: -20.8%; GBA mod: >76.9; TSHR agonist: inconclusive

How did O=C(c1cccc(F)c1)N1CCC[C@@]2(CCN(C(c3ccccc3)c3ccccc3)C2)C1 do in these assays?
Casp1 inh: -5.4%; Casp7 inh: -3.1%; HEK293 cAMP ctrl: inconclusive; ERK AVP block: 9.7%; TSHR agonist: inconclusive

What do the screens show for `O=C(O)c1ccc(CNCc2ccccc2)cc1`?
Casp1 inh: -3.3%[11.5 µM]; Casp7 inh: 0.2%[11.5 µM]; HEK293 cAMP ctrl: -0.4%[11.4 µM]; ERK AVP block: -11.9%[11.5 µM]; TSHR agonist: 6.4%[11.4 µM]

How did N#Cc1cccc(-c2nc(NCc3cccnc3)c3ccccc3n2)c1 do in these assays?
Casp1 inh: -15.2%; Casp7 inh: -16.4%; HEK293 cAMP ctrl: -11.4%; ERK AVP block: inconclusive

What do the screens show for `C=C(C)OC(C)=O`?
Casp1 inh: -2.2%; Casp7 inh: 0.5%; HEK293 cAMP ctrl: -4.6%; ERK AVP block: -0.8%; TSHR agonist: 3.5%

Results for COc1ccc2[nH]c(=O)c(C(c3nnnn3C(C)(C)C)N(Cc3ccco3)CC3CCCO3)cc2c1 (stereo not given) ?
Casp1 inh: -1.7%; Casp7 inh: -0.9%; HEK293 cAMP ctrl: 15.8µM*; ERK AVP block: -0.6%; GBA mod: >76.9; TSHR agonist: inconclusive

What do the screens show for `COc1cccc(N2CCN(Cc3nc(N)nc(Nc4ccccc4)n3)CC2)c1`?
Casp1 inh: 0.5%; Casp7 inh: -1.4%; HEK293 cAMP ctrl: 5.9%; ERK AVP block: -23.5%; GBA mod: 2.91*; TSHR agonist: 2.2%

How did CCCCNC(=O)CS(=O)Cc1nc(-c2ccc(C)cc2)oc1C (stereo not given) do in these assays?
Casp1 inh: -1.4%; Casp7 inh: -0.1%; HEK293 cAMP ctrl: inconclusive; ERK AVP block: -4.7%; TSHR agonist: inconclusive

How did Cc1nnc(SCC(=O)c2cc(C)n(-c3ccc4c(c3)OCO4)c2C)s1 do in these assays?
Casp1 inh: 2.3%; Casp7 inh: -4.4%; HEK293 cAMP ctrl: 15.8µM*; ERK AVP block: 4.8%; GBA mod: >76.9; TSHR agonist: inconclusive

Results for CN(C(=O)COC(=O)C1CCN(S(=O)(=O)c2cccs2)CC1)C1CCS(=O)(=O)C1 (stereo not given) ?
Casp1 inh: 1.9%; Casp7 inh: -1.6%; HEK293 cAMP ctrl: 3.4%; ERK AVP block: -5.1%; GBA mod: >76.9; TSHR agonist: -2.0%

What do the screens show for `COc1ccc2cc(CN(Cc3ccco3)C(c3nnnn3C3CCCCC3)C(C)C)c(=O)[nH]c2c1` (stereo not given)?
Casp1 inh: -2.2%; Casp7 inh: -2.5%; HEK293 cAMP ctrl: inconclusive; ERK AVP block: -8.9%; GBA mod: inactive; TSHR agonist: inconclusive

How did CC1=C(\C=C/C(C)=C/C=C\C(C)=C\C(=O)Nc2ccc(O)cc2)C(C)(C)CCC1 do in these assays?
HEK293 cAMP ctrl: 0.9%; TSHR agonist: 11.4%

What do the screens show for `O=C1[C@@H]2[C@@H]3C=C[C@H]([C@@H]2C(=O)N1CN1CCSCC1)[C@@H]1[C@@H]2C(=O)N(CN4CCSCC4)C(=O)[C@@H]2[C@H]31`?
Casp1 inh: -1.2%[11.5 µM]; Casp7 inh: -1.2%[11.5 µM]; HEK293 cAMP ctrl: 2.8%[11.4 µM]; ERK AVP block: -10.2%[11.5 µM]; TSHR agonist: -2.5%[11.4 µM]

Results for Nc1nc(CN2CCN(c3ccc(F)cc3)CC2)nc(N2CCCc3ccccc32)n1 ?
Casp1 inh: -2.3%; Casp7 inh: -3.0%; HEK293 cAMP ctrl: 19.6%; ERK AVP block: -22.2%; GBA mod: 10.4*

Results for C/C(Cl)=C/CCl ?
Casp1 inh: -0.4%; Casp7 inh: -4.1%; HEK293 cAMP ctrl: 28.3%; ERK AVP block: 14.5%; TSHR agonist: -1.9%

Results for CN(C(=O)c1ccccc1)c1nc2ccccc2s1 ?
Casp1 inh: -2.2%; Casp7 inh: -0.8%; HEK293 cAMP ctrl: 9.8%; ERK AVP block: -1.7%; GBA mod: >76.9; TSHR agonist: 9.7%

Results for CN(C/C=C\c1ccccc1)Cc1cccc2ccccc12 ?
Casp1 inh: -3.2%[25.7 µM]; Casp7 inh: 1.0%[25.7 µM]; HEK293 cAMP ctrl: inconclusive; ERK AVP block: 12.1%[25.7 µM]; TSHR agonist: inconclusive

What do the screens show for `COc1ccc(N(C(=O)c2ccco2)S(=O)(=O)c2cc(OC)ccc2OC)cc1`?
Casp1 inh: -0.6%; Casp7 inh: -0.9%; HEK293 cAMP ctrl: 15.8µM*; ERK AVP block: -17.3%; GBA mod: >76.9; TSHR agonist: inconclusive

How did COc1ccc(S(=O)(=O)N2CCC(C(=O)N3CCc4ccccc4C3)CC2)cc1 do in these assays?
Casp1 inh: -2.2%; Casp7 inh: -2.0%; HEK293 cAMP ctrl: 31.6µM*; ERK AVP block: 4.0%; TSHR agonist: inconclusive

How did CCOC(=O)c1c(C)[nH]c(C(=O)COC(=O)C2CC2C)c1C (stereo not given) do in these assays?
Casp1 inh: -3.2%; Casp7 inh: -3.5%; HEK293 cAMP ctrl: -3.6%; ERK AVP block: -1.6%; GBA mod: 7.76*; TSHR agonist: -1.2%

How did Cc1nc2c(c(=O)n1Cc1ccccc1Cl)c1nc3ccccc3nc1n2Cc1ccco1 do in these assays?
Casp7 inh: inconclusive; HEK293 cAMP ctrl: inconclusive; ERK AVP block: 25.1µM*; GBA mod: >76.9; TSHR agonist: inconclusive

Results for FC(F)(F)c1cccc(N2CCN(c3nnnn3-c3ccccc3)CC2)c1 ?
Casp1 inh: 2.7%; Casp7 inh: -1.3%; HEK293 cAMP ctrl: 31.6µM*; ERK AVP block: -1.6%; TSHR agonist: inconclusive

What do the screens show for `COc1cccc(-c2nc(NCc3cccnc3)c3ccccc3n2)c1`?
Casp1 inh: -4.4%; Casp7 inh: -6.8%; HEK293 cAMP ctrl: 11.0%; ERK AVP block: inconclusive; TSHR agonist: 31.6µM*

What do the screens show for `CN(C(=O)C1CCN(S(=O)(=O)c2cccs2)CC1)C1CCCCC1`?
Casp1 inh: inconclusive; Casp7 inh: 6.7%; HEK293 cAMP ctrl: 8.2%; ERK AVP block: 2.0%; GBA mod: 12.6*; TSHR agonist: -5.2%

What do the screens show for `O=C1[C@H]2[C@H]3[C@H](O)[C@H](O)C/C(=N/OC[C@@H](O)COCc4ccco4)[C@H]3CC[C@@H]2C(=O)N1Cc1ccccc1`?
Casp1 inh: -1.3%[11.5 µM]; Casp7 inh: -0.6%[11.5 µM]; HEK293 cAMP ctrl: -0.9%[11.4 µM]; ERK AVP block: 5.7%[11.5 µM]; TSHR agonist: 0.5%[11.4 µM]
